Among the data in PubChem BioAssay (EPA / NIEHS) are outcome and AC50 values, retold here.

“And” between values parts separate entries of the source, which are not always exact repeats. Equal values may be shown once. More than one record can exist for a structure, and the calls need not agree. The source made the active and inactive calls. The calls were made as follows: active = hit-call score of the fitted dose curve at least 0.9, where 1 is the maximum; inactive = score below 0.9.

Read-out in the experiment: KRT18 (gene 3875)
Put plainly: BSK_BF4T_Keratin818: BioMAP Diversity Plus: BF4T Assay for Keratin 818 Biomarker Activity (AID 2284266). The note with it: primary human bronchial epithelial cells with fibroblasts. The method, then:
BSK_BF4T is a cell-based, multiplexed-readout assay that uses bronchial epithelial cells and dermal fibroblasts, a human vascular primary cell, with measurements taken at 24 hours after chemical dosing in a microplate: 96-well plate.BSK_BF4T_Keratin818 is an assay component measured in the BSK_BF4T assay. It measures Keratin 8/18 antibody related to regulation of gene expression using ELISA technology.Data from the assay component BSK_BF4T_Keratin818 was analyzed at the endpoint, BSK_BF4T_Keratin818, in the positive analysis fitting direction relative to DMSO as the negative control and baseline of activity. Using a type of binding reporter, gain or loss-of-signal activity can be used to understand protein changes. To generalize the intended target to other relatable targets, this assay endpoint is annotated to the 'cell adhesion molecules' intended target family, where the subfamily is 'keratin'.
The levels of cell surface (or secreted, indicated by the prefix "s") biomarker endpoints were measured by ELISA. Overt cytotoxicity to cells in confluent adherent cultures (all systems other than the BT system) was assessed by measuring total protein levels using sulforhodamine B (SRB) staining in parallel cultures at the time of biomarker measurements, indicated as SRB endpoints. For proliferation assays for adherent cell types, individual cell types are cultured at sub-confluence and relative cell numbers quantified by SRB staining at time points optimized for each system (48 h: 3C and CASM3C systems; 72 h: BT and HDF3CGF systems; 96 h: SAg system). SRB was performed by staining cells with 0.1% SRB after fixation with 10% TCA and reading wells at 560 nm.Viability and proliferation of PBMC (T cells) was quantified by Alamar Blue reduction for the SAg and BT systems. For PBMC viability (referred to as PBMC Cytotoxicity within the assay endpoint names), cells were plated (75,000/well in a 96-well plate) and then chemical samples added for 1 h before addition of activators, SEB and TSST-1 (20 ng/mL final concentration each). Cells were incubated for 90 h. Then, Alamar Blue (20 uL/well) (Invitrogen, Cat DAL1100) was added for 6 h, and the plates were read with a fluorescence microplate reader at 546/580 nm (excitation/emission). For PBMC proliferation, cells were plated and activated as above but incubated for only 16 h prior to addition of Alamar Blue. Plates were read after 6 h.
For the compound `CO[Si](C)(CCC(F)(F)C(F)(F)C(F)(F)C(F)(F)C(F)(F)C(F)(F)F)OC`, the result was inactive.

What is called AC50 is the concentration giving half of the maximal activity seen. In the case of `O=S(=O)(Cl)C(F)(F)C(F)(F)C(F)(F)C(F)(F)C(F)(F)C(F)(F)C(F)(F)C(F)(F)F`, the outcome was inactive and the AC50 was 48.5 µM (active).

`O=S(=O)(O)CCC(F)(F)C(F)(F)C(F)(F)C(F)(F)F`: the result was inactive.

In the case of `C=CC(=O)OCCC(F)(F)C(F)(F)C(F)(F)C(F)(F)F`, the result was inactive. On the same count and under the same terms, then `NC(=O)C(F)(F)C(F)(F)C(F)(F)C(F)(F)C(F)(F)C(F)(F)C(F)(F)F`, with “inactive”; and `O=C(O)C(F)(F)OC(F)(F)C(F)(F)OC(F)(F)C(F)(F)OC(F)(F)F`, with “inactive”.

For `NCC(F)(F)C(F)(F)C(F)(F)C(F)(F)C(F)(F)C(F)(F)C(F)(F)C(F)(F)F`, the result was inactive. The same measure, in the same setting: then `OCC(O)CC(F)(F)C(F)(F)C(F)(F)C(F)(F)F` (stereo not given), with “inactive”; and `NCC(F)(F)C(F)(F)C(F)(F)C(F)(F)C(F)(F)C(F)(F)F`, with “inactive”; and `C=CC(=O)OCC(F)(F)C(F)(F)C(F)(F)C(F)(F)C(F)(F)C(F)(F)C(F)(F)C(F)F`, with “inactive”. The same measure, in the same setting: to `O=S(=O)(OCC(F)(F)F)C(F)(F)C(F)(F)C(F)(F)C(F)(F)F` belongs “inactive”; to `OCC(F)(F)C(F)(F)C(F)(F)C(F)(F)C(F)(F)C(F)(F)CO`, “inactive”; to `NC(=O)C(F)(F)C(F)(F)C(F)(F)C(F)F`, “inactive”. On the same count and under the same terms, then `C=C(C)C(=O)OCC(F)(F)C(F)(F)C(F)(F)C(F)F`, with “inactive”; and `CCOC(=O)CC(=O)C(F)(F)C(F)(F)F`, with “inactive”. Consider `O=S(=O)(O)CCC(F)(F)C(F)(F)C(F)(F)C(F)(F)C(F)(F)C(F)(F)C(F)(F)C(F)(F)F`, for which the result was inactive. The same measure, in the same setting: to `OCC(F)(F)C(F)(F)C(F)(F)CO` belongs “inactive”; to `NC(=O)C(F)(F)C(F)(F)C(F)(F)F`, “inactive”. The same measure, in the same setting: to `OCC(O)CC(F)(F)C(F)(F)C(F)(F)C(F)(F)C(F)(F)C(F)(F)C(F)(F)C(F)(F)F` (stereo not given) belongs “inactive”; to `O=C(F)C1(F)C(F)(F)C(F)(F)C(F)(F)C(F)(F)C1(F)F`, “inactive”; to `NC(O)(C(F)(F)F)C(F)(F)F`, “inactive”.

In the case of `O=C(Cl)C(F)(F)C(F)(F)C(F)(F)C(F)(F)C(F)(F)C(F)(F)F`, the result was inactive. Same read-out and setting: to `CCN(CCO)S(=O)(=O)C(F)(F)C(F)(F)C(F)(F)C(F)(F)C(F)(F)C(F)(F)C(F)(F)C(F)(F)F` belongs “inactive”; to `CN(C(=O)C(F)(F)C(F)(F)C(F)(F)F)[Si](C)(C)C`, “inactive”. Same read-out and setting: to `CNS(=O)(=O)C(F)(F)C(F)(F)C(F)(F)C(F)(F)C(F)(F)C(F)(F)C(F)(F)C(F)(F)F` belongs “inactive”. Same read-out and setting: to `COC(F)(C(F)F)C(F)(F)F` (stereo not given) belongs “inactive”. As for `NS(=O)(=O)C(F)(F)C(F)(F)C(F)(F)C(F)(F)C(F)(F)C(F)(F)F`, the AC50 is 30 µM (active) and the result was inactive. As to `FC(F)(F)C(F)(F)C(F)(F)CC1CO1` (stereo not given), the outcome was inactive. With `C=CC(=O)OCC(F)(F)C(F)(F)C(F)(F)COC(=O)C=C`, the AC50 was 45.3 µM (active) and 51.1 µM (active). Take `O=C(O)C(F)(F)C(F)(F)C(F)(F)C(F)(F)C(F)(F)C(F)(F)C(F)F`: the result was inactive. The same measure, in the same setting: then `O=C(O)C(F)(F)C(F)(F)C(F)(F)C(=O)O`, with “inactive”; and `O=C(O)C(F)(F)C(F)(F)C(F)(F)OC(F)(F)F`, with “inactive”. Take `O=C(O)CCC(F)(F)C(F)(F)C(F)(F)F`: the result was inactive.

`OCCCC(F)(F)C(F)(F)C(F)(F)C(F)(F)C(F)(F)C(F)(F)C(F)(F)C(F)(F)F`: the AC50 is 47.1 µM (active) and 33.9 µM (active). Take `C[Si](Cl)(Cl)CCC(F)(F)C(F)(F)C(F)(F)C(F)(F)C(F)(F)C(F)(F)F`: the outcome was inactive.

As to `FC(F)(F)C(F)(F)C(F)(F)C(F)(F)C(F)(F)C(F)(F)C(F)(F)CCI`, the outcome was inactive. Same read-out and setting: then `NC(=O)C(F)(F)C(F)(F)C(F)(F)C(F)(F)C(N)=O`, with “inactive”; and `FC(F)(F)C(F)(F)C(F)(F)C(F)(F)C(F)(F)C(F)(F)CC[Si](Cl)(Cl)Cl`, with “inactive”.
